These results are taken from PubChem BioAssay (Tox21).

Unmarked numbers belong to inactive results. Inconclusive results are not listed. The source made the active and inactive calls. Unless noted, calls come from the whole dose curve; as a rule, active = well fitted curve in the direction sought with a large enough effect in the repeat runs; inconclusive = weak or mixed curves; inactive = no such curve, though single readings can be large; an effect the other way counts as inactive or inconclusive.

The nature of assay [1]: A CellTox Green Cytotoxicity Assay to monitor cytotoxicity in HEK293 cells - 8 hour (AID 1224884). Note: nearly all actives have a fitted effect of over 35% in size. In short, it runs like this: (§1)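 Read-out: fluorescence of a cell-impermeant cyanine dye staining DNA of dead cells, proportional to cytotoxicity. HEK293, 600 cells/well with reagent, compound (23 nL DMSO) added after 5 h; reads at 0, 8, 16, 24, 32, 40 h.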
Assay [2] can be described thus: qHTS RealTime-Glo MT Cell Viability Assay in HepG2 cells - 16 hour (AID 1224885). Note: nearly all actives have a fitted effect of over 50% in size. Summed up:
(§2)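 Viability was tracked continuously by NanoLuc luminescence from prosubstrate reduced by living HepG2 cells, at successive time points over 40 h of compound exposure. Cells with reagent were preincubated 5 h at 37 °C before compound addition.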

Assay [3] can be described thus: qHTS RealTime-Glo MT Cell Viability Assay in HEK293 cells - 24 hour (AID 1224886). For activity change, negative = cytotoxicity: top concentration of the series differs between compounds. Note: nearly all actives have a fitted effect of over 50% in size. Note: potency is the fitted concentration of half-maximal effect. Summed up: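 Viability tracked continuously by luminescence as live cells reduce a prosubstrate for NanoLuc; HEK293 cells preincubated 5 h, compound-treated at 37 C, and read at 0, 8, 16, 24, 32 and 40 h.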
(In general: Quantitative high-throughput screening tests each substance at several concentrations.)

A short description of assay [4]: qHTS RealTime-Glo MT Cell Viability Assay in HEK293 cells - 8 hour (AID 1224887). Note: top concentration of the series differs between compounds; nearly all actives have a fitted effect of over 50% in size. Summed up: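 Luminescence readout at each listed time point; HEK293, 600 cells/well, RealTime-Glo MT reagent added with cells; compounds pinned (23 nL in DMSO) after 5 h at 37 C; continuous culture at 37 C.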
Assay [5] can be described thus: A CellTox Green Cytotoxicity Assay to monitor cytotoxicity in HEK293 cells - 16 hour (AID 1224888). Note: nearly all actives have a fitted effect of over 35% in size. In short, it runs like this: as §1
A short description of assay [6]: qHTS RealTime-Glo MT Cell Viability Assay in HepG2 cells - 0 hour (AID 1224889). Note: nearly all actives have a fitted effect of over 50% in size. Summed up: as §2
Assay [7] is described as follows: A CellTox Green Cytotoxicity Assay to monitor cytotoxicity in HepG2 cells - 8 hour (AID 1224890). Note: nearly all actives have a fitted effect of over 45% in size. Summed up: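 HepG2, 600 cells/well premixed w/ CellTox Green; 5 h settle, 37 C/5% CO2; pintool cpd add (DMSO); 37 C, 40 h; fluorescence read at 0, 8, 16, 24, 32, 40 h.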
Assay [8] in a line: qHTS assay to identify small molecule antagonists of the estrogen receptor alpha (ER-alpha) signaling pathway using the BG1 cell line in the presence of 0.1 nM 17-beta-estradiol - cell viability counter screen (AID 1259241). Note: nearly all actives have a fitted effect of over 40% in size. Summed up:
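The cell line endogenously expresses full-length ER-alpha and carries four EREs driving luciferase. Cells are cultured 5 days hormone-free, treated 22 hr with compounds and 0.1 nM estradiol, then viability is read by fluorescence.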

Assay [9] is described as follows: qHTS assay to identify small molecule antagonists of the androgen receptor (AR) signaling pathway using the MDA cell line in the presence of 0.5 nM R1881 - cell viability counter screen (AID 1259242). Note: nearly all actives have a fitted effect of over 45% in size. Summed up: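 Live-cell protease fluorescence, CellTiter-Fluor, 30 min at 37C. Cells: MDA-kb2, 3,000/well, preincubated 5 hr. Compounds plus 0.5 nM R1881 final, 16 hr, 37C, 0% CO2.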

Assay [10] addresses Androgen receptor (Homo sapiens) (UniProt P10275). The assay can be described thus: qHTS assay to identify small molecule antagonists of the androgen receptor (AR) signaling pathway using the MDA cell line in the presence of 0.5 nM R1881 (AID 1259243). Note: nearly all actives have a fitted effect of over 50% in size. In short, it runs like this: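 MDA-kb2, MMTV-luc (AR/GR elements); 3,000 cells/well; cpd + 0.5 nM R1881 final; 16 hr 37C, 0% CO2; ONE-Glo 30 min RT; luminescence.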

A short description of assay [11]: qHTS assay to identify small molecule HDAC inhibitors (AID 1259364).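 Note: wild-type HCT-116 cells with endogenous class I/II HDAC activity; top concentration of the series differs between compounds; nearly all actives have a fitted effect of over 45% in size.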 Summed up: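 HCT-116 (wild type), 1,500 cells/well, overnight; compound 2 hr 37C 5% CO2; HDAC-Glo I/II reagent 30 min RT; luminescence readout.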
The nature of assay [12]: qHTS assay to identify small molecule HDAC inhibitors - cell viability counter screen (AID 1259365). In short, it runs like this: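 Viability readout: CellTiter-Glo luminescence. Wild-type HCT-116 cells, 2hr compound treatment following overnight attachment at 37 C.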
Assay [13] can be described thus: qHTS assay to identify small molecule agonists of the sonic hedgehog signaling (Shh) pathway - cell viability counter screen (AID 1259366). Note: nearly all actives have a fitted effect of over 50% in size. In short, it runs like this:
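Viability measured fluorometrically (CellTiter-Fluor, 1hr, 37C) in 3T3 Gli1-Luc reporter cells after 23hr compound exposure within a 24hr incubation at 37C/5% CO2.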

The nature of assay [14]: qHTS assay to identify small molecule antagonists of the sonic hedgehog signaling (Shh) pathway - cell viability counter screen (AID 1259367). Note: nearly all actives have a fitted effect of over 55% in size. In short, it runs like this: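 Viability was read by CellTiter-Fluor fluorescence in the same wells, reagent added 23 hr into compound treatment and incubated 1 hr at 37C. The 3T3 Gli1-Luc reporter cells (2,000/well) received conditioned medium after compound and ran 24 hr.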

Assay [15] can be described thus: qHTS assay to identify small molecule agonists of the sonic hedgehog signaling (Shh) pathway (AID 1259368; calls by dose curve;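 note: NIH/3T3-derived 3T3Gli1-Luc cells carrying a stable Gli1-driven firefly luciferase reporter; series mostly up to about 92 µM; nearly all actives have a fitted effect of over 15% in size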). In short, it runs like this: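 Read-out: firefly luciferase luminescence from a Gli1 response element reporter stably integrated in NIH/3T3-derived 3T3Gli1-Luc cells, measured 30 min at room temperature after reagent addition. Compound exposure lasted 24 hr at 37 C, 5% CO2.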

Assay [16] can be described thus: qHTS assay to identify small molecule antagonists of the sonic hedgehog signaling (Shh) pathway (AID 1259369; calls by dose curve; note: nearly all actives have a fitted effect of over 45% in size). Summed up: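 Luminescence readout: firefly Luc under Gli1 response element in 3T3Gli1-Luc cells (NIH/3T3 clone). Antagonist mode, stimulation by conditioned medium; compound exposure 24hr at 37 C, 5% CO2.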
Assay [17] deals with Estrogen receptor (Homo sapiens) (UniProt P03372). As to the kind of experiment: qHTS assay to identify small molecule antagonists of the estrogen receptor alpha (ER-alpha) signaling pathway using the BG1 cell line in the presence of 0.1 nM 17-beta-estradiol (AID 1259244). Note: nearly all actives have a fitted effect of over 50% in size. In short, it runs like this: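 Luminescence after ONE-Glo (30 min, room temperature) measured ERE-luciferase activity in VM7Luc4E2 cells treated 22 h with compound and 0.1 nM final 17beta-estradiol as stimulator.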
Estrogen receptor (Homo sapiens), sequence (P03372 whole entry, looked up): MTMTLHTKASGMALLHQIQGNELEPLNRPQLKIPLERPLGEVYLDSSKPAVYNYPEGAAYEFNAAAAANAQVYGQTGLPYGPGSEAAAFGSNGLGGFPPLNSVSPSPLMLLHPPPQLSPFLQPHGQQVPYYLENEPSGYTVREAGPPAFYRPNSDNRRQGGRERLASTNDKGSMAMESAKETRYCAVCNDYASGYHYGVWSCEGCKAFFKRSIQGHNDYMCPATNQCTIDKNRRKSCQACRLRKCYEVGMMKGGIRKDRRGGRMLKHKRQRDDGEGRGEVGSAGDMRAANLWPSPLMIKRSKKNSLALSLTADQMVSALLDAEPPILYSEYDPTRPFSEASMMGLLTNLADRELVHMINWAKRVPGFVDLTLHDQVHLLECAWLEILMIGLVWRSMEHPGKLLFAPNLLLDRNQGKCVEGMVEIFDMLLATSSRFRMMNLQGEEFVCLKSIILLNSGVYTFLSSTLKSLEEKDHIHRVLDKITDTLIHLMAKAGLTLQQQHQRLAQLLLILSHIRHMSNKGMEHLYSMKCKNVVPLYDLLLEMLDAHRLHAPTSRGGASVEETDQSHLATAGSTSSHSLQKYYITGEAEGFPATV

For assay [18], the target named is Estrogen receptor beta (Homo sapiens) (UniProt Q92731). The assay can be described thus: qHTS assay to identify small molecule agonists of the estrogen receptor beta (ER-beta) signaling pathway (AID 1259377; active = well fitted activation curve with a large enough effect in the signal ratio in the repeat runs, not every such curve was filed as active; the % refers to the signal ratio). In short, it runs like this: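 A UAS-controlled beta-lactamase reporter in ER-beta-UAS-bla HEK293T cells reports receptor activation. Compounds act for 16 hr at 37C in 2% charcoal-stripped serum, and a FRET substrate is read by fluorescence after 2 hours.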
Estrogen receptor beta (Homo sapiens), sequence (Q92731 whole entry, looked up): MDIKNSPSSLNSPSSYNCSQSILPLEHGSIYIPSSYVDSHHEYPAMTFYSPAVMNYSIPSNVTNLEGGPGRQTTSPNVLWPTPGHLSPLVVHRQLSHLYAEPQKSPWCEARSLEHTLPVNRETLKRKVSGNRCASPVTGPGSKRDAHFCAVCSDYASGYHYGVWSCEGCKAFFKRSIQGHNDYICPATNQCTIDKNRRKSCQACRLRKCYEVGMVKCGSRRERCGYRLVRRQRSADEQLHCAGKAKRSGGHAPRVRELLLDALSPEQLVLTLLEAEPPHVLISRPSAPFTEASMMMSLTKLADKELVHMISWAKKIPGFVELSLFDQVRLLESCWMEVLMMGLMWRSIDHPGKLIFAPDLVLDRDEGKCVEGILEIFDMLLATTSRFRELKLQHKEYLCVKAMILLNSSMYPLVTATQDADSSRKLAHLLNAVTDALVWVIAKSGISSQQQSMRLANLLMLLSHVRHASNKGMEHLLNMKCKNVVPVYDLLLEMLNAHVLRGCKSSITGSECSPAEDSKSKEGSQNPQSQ

Assay [19] has the same target. As to the kind of experiment: qHTS assay to identify small molecule antagonists of the estrogen receptor beta (ER-beta) signaling pathway (AID 1259378; active = well fitted inhibition curve with a large enough effect in the signal ratio in the repeat runs, not every such curve was filed as active; the % refers to the signal ratio). In short, it runs like this:
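Antagonist mode: compounds added to beta-lactamase reporter HEK293T ER-beta-UAS cells stimulated with E2 (1nM final), 16 hr at 37C. LiveBLAzer B/G FRET substrate, 2 hours room temperature, fluorescence read-out.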
% is set by controls: 0 for no effect and ±100 for the full control effect.

Androgen receptor (Homo sapiens), sequence (P10275 whole entry, looked up): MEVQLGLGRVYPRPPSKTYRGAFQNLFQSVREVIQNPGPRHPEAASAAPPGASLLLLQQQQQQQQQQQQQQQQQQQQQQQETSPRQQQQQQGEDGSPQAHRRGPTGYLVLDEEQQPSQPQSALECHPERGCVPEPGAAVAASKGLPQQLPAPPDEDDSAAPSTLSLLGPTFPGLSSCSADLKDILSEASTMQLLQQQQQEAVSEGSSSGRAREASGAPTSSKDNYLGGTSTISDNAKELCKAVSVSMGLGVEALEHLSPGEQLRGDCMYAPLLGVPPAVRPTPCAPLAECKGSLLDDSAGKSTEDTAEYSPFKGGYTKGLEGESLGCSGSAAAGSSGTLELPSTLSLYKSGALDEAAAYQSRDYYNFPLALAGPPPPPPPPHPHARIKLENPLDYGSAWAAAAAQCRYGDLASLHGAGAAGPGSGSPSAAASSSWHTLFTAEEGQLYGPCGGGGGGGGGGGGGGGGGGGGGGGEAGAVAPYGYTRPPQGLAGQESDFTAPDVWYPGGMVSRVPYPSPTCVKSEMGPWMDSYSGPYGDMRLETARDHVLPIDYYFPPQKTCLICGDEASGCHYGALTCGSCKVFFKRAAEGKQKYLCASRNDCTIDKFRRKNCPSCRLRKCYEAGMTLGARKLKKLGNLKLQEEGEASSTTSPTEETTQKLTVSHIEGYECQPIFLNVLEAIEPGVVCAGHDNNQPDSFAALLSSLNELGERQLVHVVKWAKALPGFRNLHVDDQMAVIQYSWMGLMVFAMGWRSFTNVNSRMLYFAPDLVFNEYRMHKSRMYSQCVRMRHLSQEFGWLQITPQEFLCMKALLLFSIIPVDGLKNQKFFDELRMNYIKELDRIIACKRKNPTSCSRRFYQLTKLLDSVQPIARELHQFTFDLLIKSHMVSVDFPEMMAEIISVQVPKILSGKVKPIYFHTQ

Turning to `C=CC(=O)OCCOC1C2CCC1C1CC=CC12` (stereo not drawn), the cytotoxicity increase in assay [1] was -0.0811% [at 15.8 µM]; in [7], -9.41% [at 15.8 µM]. Further, the activity change, negative = cytotoxic in [2] is 0.672% [at 15.8 µM]. Also, the activity change, negative = cytotoxicity in assay [3] is -2.24% [at 15.8 µM]; in [4], -0.849% [at 15.8 µM]; in assay [6] it was 5.34% [at 15.8 µM]; in assay [8], 0.54% [at 19 µM]; in assay [12], 3.58% [at 19 µM]. Also, the activity change in assay [5] was -0.617% [at 15.8 µM, active compounds read high]; in assay [15] it was -1.29% [at 18.9 µM, active compounds read high]. For the same compound, the viability change, negative = cytotoxic was 0.35% [at 19 µM] in [9], 9.3% [at 19 µM] in assay [13] and 5.82% [at 19 µM] in [14]. In addition, the activity, negative = inhibition in assay [10] is -0.369% [at 19 µM]. Moreover, the activity change, negative = inhibition is 5.48% [at 19 µM] in assay [11] and 6.04% [at 19 µM] in [16].
In the case of `Nc1ccc(F)c([N+](=O)[O-])c1`, the Potency result in assay [1], in [2], in assay [3], in [4], in [5] and in [6] was “inactive” in each case. Moreover, the Potency entry in [7], in assay [8], in assay [9], in assay [17], in [11] and in assay [12] was “inactive” each time. The Potency entry in assay [13], in assay [14], in assay [15] and in assay [19] was “inactive” in each case. Further, the compound was classed as inactive in assay [18].
For `Nc1cc([N+](=O)[O-])ccc1Cl`, the Potency result in [1], in [2], in assay [3], in assay [4], in [5] and in [6] was “inactive” each time. The Potency entry in assay [7], in assay [8], in assay [9], in assay [11], in assay [12] and in [13] was “inactive” each time. Further, the Potency result in assay [14], in assay [15], in assay [16] and in [19] was “inactive” each time. Besides, the outcome in assay [18] was inactive.
For `CCOC(=O)OC(=O)OCC`, the Potency entry in [1], in [2], in assay [3], in assay [4], in [5] and in assay [6] was “inactive” in each case. The Potency entry in [7], in assay [8], in assay [9], in assay [10], in assay [17] and in assay [11] was “inactive” each time. Also, the Potency entry in assay [12], in [13], in assay [14], in assay [15], in assay [16] and in assay [19] was “inactive” throughout.
As to `O=c1cc[nH]cc1`, the Potency entry in [1], in assay [2], in assay [3], in [4], in [5] and in assay [6] was “inactive” in each case. Moreover, the Potency entry in [7], in [8], in assay [9], in [10], in [11] and in assay [12] was “inactive” each time. The Potency entry in assay [13], in [14], in assay [15] and in assay [19] was “inactive” in each case. The compound was called inactive in assay [18].
For the compound `CCOC(=O)[C@H](O)[C@@H](O)C(=O)OCC`, the Potency result in assay [1], in assay [2], in assay [3], in [4], in [5] and in assay [6] was “inactive” throughout. Also, the Potency entry in assay [7], in assay [8], in assay [9], in assay [10], in assay [17] and in [11] was “inactive” throughout. Further, the Potency result in assay [12], in assay [13], in [14], in [15], in assay [16] and in [19] was “inactive” each time.
For the compound `S=C1NC=NC2N=CNC12` (stereo not drawn), the Potency entry in assay [1], in [2], in assay [4], in [5], in assay [6] and in [7] was “inactive” in each case. Also, the Potency entry in [8], in [9], in assay [11], in [12], in assay [13] and in [14] was “inactive” each time. Moreover, the Potency result in assay [15] and in [16] was “inactive” throughout. The Potency in assay [3] was 21.9 µM (active).
